# Assay results reported in the supplement of paper PMC8728848.
# This excerpt belongs to a sample that is enriched for the strongest signals.
# B1: Epa1-NP (Candida glabrata), Q6VBJ0 (protein)
# chain: MILNPALFLNKCVCIYTTLILLLLTNGGYATSSNDISLASKDPTTFPLGCSPDITTPKKGLSMELYSYDFRKKGSYPCWDAAYLDPNYPRTGYKSHRLLAKVDGVTGNINFYYHATKGCTPQLGHLPASYNYPKPLTMTNFTMLLYGYFRPKVTGFHTFTISADDLLFVNFGAGNAFDCCRRDSSADHFGNYQAYAIWGSKTAKDELTVHLDAGVYYPIRLFYNNREYDGALSFTFKTESNENTVSDFSEYFFSLDDTEEGCPGLISYDSSCASVKTSKIIGIDYHTETPNENLVPITKTIYHLGIPCTGTTTTPLCGSGFYDPLANKCVTINTSSTSSVTKTTSHTTSKEVSFHSSISSQKTLIPKSIPSPYGPIKSQSIPTEMETSSEISSSEYAFSDVISTPSHSPYTKKHSSLNSSSYTSTVIHSLTSYSISQGIFSTSLSEQNITSKSSTDKFSTATSMSNNITQSSIIISQFSTNNENYTTTSMHTSSDKISTETLNNSISTTTSILFSNSSTILKNNTTIISSDKDTHYHPVNPTIVCSTNKTEIICASITQPSISNSNNHWSSSVLKFNSTTVRSTLPSSAGSNETSINVPFSSSTESNTSTSSTSTSNSKMVRSTLPSSAGSNETSISVPFSSSTESNTSTSSTSTSNSKMVRSTLPSSAGSNETSINVPFSSSTESNTSTSSTSTSNSKTVRSTPFSSAGIIMTSLSQRNNKSASSYASSNSKCYNTADSCRKVHSTPSYLLTSSYTSEGVDYDCSLVSTKLKINDTNCVNNKHTTKSCLKTSVTTTIPTLEIKTARKSSSNTIGLHSYPTSSPNKSISSAPIIGYISSFKTIKTASPSYQTSDLTTITTITSLNNPGSTAVENTHESNDKSRKTSSNDISSKHSVIKETKDAVESSNKSHQTNTLKCSSIIIASSSHNSYESLGGTTLTLTLSKVYSPQNNDTLPFLEISEVNPSRTVLPESSKMMQYLTSTEERNKTARNTIATNIVSISTFHFEGEGNAIRMGYTQLLLMLIGIIVMNIGT
# Columns and labels:
# Assay in all cases: glycan array binding signal (z-score within array); higher = stronger binding
# Conditions in all cases: glycan notation: IUPAC condensed, linker removed
# [1] = molecular target: Gal3S(b1-3)[Fuc(a1-4)]GlcNAc
# In short: (§1)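 Glycan array binding is given as a within-array Z-score, which can be read as non-binding when negative. The arrays, 3228 of them, came from the Consortium for Functional Glycomics database and were retained only where the protein sequence was available. Z-scores were averaged across arrays of the same protein sequence at different concentrations or buffers and across linkers.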
# [2] = molecular target: GalNAc(a1-3)Fuc(a1-2)Gal(b1-4)GlcNAc(b1-3)[GalNAc(a1-3)Fuc(a1-2)Gal(b1-4)GlcNAc(b1-6)]GalNAc
# In short: as §1
# [3] = molecular target: GalNAc(a1-3)GalNAc
# In short: as §1
# [4] = molecular target: GalNAc(b1-3)Gal(a1-4)Gal(b1-4)GlcNAc
# In short: as §1
# [5] = molecular target: GalNAc(b1-3)GalNAc
# In short: as §1
# [6] = molecular target: GalNAc(b1-4)Gal(b1-4)Glc
# In short: as §1
# [7] = molecular target: GalNAc(b1-4)GlcNAc(b1-3)GalNAc(b1-4)GlcNAc
# In short: as §1
# [8] = molecular target: GalNAc3S(b1-4)GlcNAc3S
# In short: as §1
# [9] = molecular target: Glc(a1-6)Glc(a1-6)Glc
# In short: as §1
# [10] = molecular target: GlcNAc(a1-3)Gal(b1-4)GlcNAc
# In short: as §1
# [11] = molecular target: GlcNAc(a1-4)Gal(b1-4)GlcNAc(b1-3)Gal(b1-4)GlcNAc
# In short: as §1
# [12] = molecular target: GlcNAc(b1-2)[GlcNAc(b1-4)]Man(a1-3)[GlcNAc(b1-4)][GlcNAc(b1-2)[GlcNAc(b1-6)]Man(a1-6)]Man(b1-4)GlcNAc(b1-4)[Fuc(a1-6)]GlcNAc
# In short: as §1
# [13] = molecular target: GlcNAc(b1-3)Gal(b1-4)GlcNAc(b1-3)Gal(b1-4)GlcNAc(b1-2)[GlcNAc(b1-3)Gal(b1-4)GlcNAc(b1-3)Gal(b1-4)GlcNAc(b1-6)]Man(a1-6)[GlcNAc(b1-3)Gal(b1-4)GlcNAc(b1-3)Gal(b1-4)GlcNAc(b1-2)Man(a1-3)]Man(b1-4)GlcNAc(b1-4)[Fuc(a1-6)]GlcNAc
# In short: as §1
# [14] = molecular target: GlcNAc(b1-3)Gal(b1-4)GlcNAc(b1-3)GalNAc
# In short: as §1
# [15] = molecular target: GlcNAc(b1-3)[GlcNAc(b1-6)]GalNAc
# In short: as §1
# [16] = molecular target: GlcNAc(b1-4)GlcNAc(b1-4)GlcNAc(b1-4)GlcNAc(b1-4)GlcNAc(b1-4)GlcNAc
# In short: as §1
# [17] = molecular target: Man(a1-3)[Man(a1-6)]Man(b1-4)GlcNAc(b1-4)GlcNAc
# In short: as §1
# [18] = molecular target: Neu5Ac(a2-3)Gal(b1-4)GlcNAc(b1-2)[Neu5Ac(a2-3)Gal(b1-4)GlcNAc(b1-4)]Man(a1-3)[GlcNAc(b1-4)][Neu5Ac(a2-3)Gal(b1-4)GlcNAc(b1-4)Man(a1-6)]Man(b1-4)GlcNAc(b1-4)GlcNAc
# In short: as §1
# [19] = molecular target: Neu5Ac(a2-3)Gal(b1-4)GlcNAc(b1-3)Gal(b1-4)GlcNAc(b1-3)GalNAc
# In short: as §1
# [20] = molecular target: Neu5Ac(a2-3)GalNAc(b1-4)GlcNAc
# In short: as §1
# [21] = molecular target: Neu5Ac(a2-6)Gal
# In short: as §1
# [22] = molecular target: Neu5Ac(a2-6)Gal(b1-4)GlcNAc(b1-2)Man(a1-3)[GlcNAc(b1-2)Man(b1-4)GlcNAc(b1-2)Man(a1-6)]Man(b1-4)GlcNAc(b1-4)GlcNAc
# In short: as §1
# [23] = molecular target: Neu5Ac(a2-6)Gal(b1-4)GlcNAc6S
# In short: as §1
# [24] = molecular target: Neu5Ac(a2-6)GlcNAc(b1-4)GlcNAc
# In short: as §1
# [25] = molecular target: Neu5Gc(a2-3)Gal(b1-3)GlcNAc
# In short: as §1
# [26] = molecular target: Neu5Gc(a2-3)Gal(b1-4)Glc
# In short: as §1
# [27] = molecular target: Neu5Gc(a2-8)Neu5Ac(a2-3)Gal(b1-4)GlcNAc
# In short: as §1
# [28] = molecular target: Neu5Gc(a2-8)Neu5Gc(a2-3)Gal(b1-4)GlcNAc
# In short: as §1
binder,measurement,setting,value
B1,glycan array binding signal (z-score),[1],-0.293
same,glycan array binding signal (z-score),[2],-0.254
same,glycan array binding signal (z-score),[3],-0.306
same,glycan array binding signal (z-score),[4],-0.325
same,glycan array binding signal (z-score),[5],-0.293
same,glycan array binding signal (z-score),[6],-0.286
same,glycan array binding signal (z-score),[7],-0.291
same,glycan array binding signal (z-score),[8],-0.283
same,glycan array binding signal (z-score),[9],-0.338
same,glycan array binding signal (z-score),[10],-0.317
same,glycan array binding signal (z-score),[11],-0.217
same,glycan array binding signal (z-score),[12],-0.285
same,glycan array binding signal (z-score),[13],-0.27
same,glycan array binding signal (z-score),[14],-0.287
same,glycan array binding signal (z-score),[15],-0.284
same,glycan array binding signal (z-score),[16],-0.319
same,glycan array binding signal (z-score),[17],-0.374
same,glycan array binding signal (z-score),[18],-0.295
same,glycan array binding signal (z-score),[19],-0.291
same,glycan array binding signal (z-score),[20],-0.338
same,glycan array binding signal (z-score),[21],-0.276
same,glycan array binding signal (z-score),[22],-0.296
same,glycan array binding signal (z-score),[23],-0.31
same,glycan array binding signal (z-score),[24],-0.281
same,glycan array binding signal (z-score),[25],-0.348
same,glycan array binding signal (z-score),[26],-0.308
same,glycan array binding signal (z-score),[27],-0.286
same,glycan array binding signal (z-score),[28],-0.286
